Shiga inhibitor: blocks Shiga toxin action in Vero cells. Vero cells, Shiga toxin protein synthesis inhibition reporter. inhibition, % at 38.7 µM. hit rate 9.2% among 290,000. AID 2315; in the data active = inhibition mostly above about 28%, no sharp cut-off; inactive = mostly below about 43%; also: 0% is about no effect
LmPK inhibitor: blocks Leishmania mexicana pyruvate kinase activity. Q27686. purified LmPK, Kinase-Glo ATP luminescence, 1 h. Potency, µM (doses to about 57.5 µM), for the others: at the top dose activity change, negative = inhibition, hits mostly inhibitors. hit rate 0.37% among 290,000. AID 1721; also: potency is read from the fitted curve at half-maximal effect; % is scaled to controls: 0 for no effect and ±100 for the full control effect
Target sequence (Q27686 whole entry, looked up): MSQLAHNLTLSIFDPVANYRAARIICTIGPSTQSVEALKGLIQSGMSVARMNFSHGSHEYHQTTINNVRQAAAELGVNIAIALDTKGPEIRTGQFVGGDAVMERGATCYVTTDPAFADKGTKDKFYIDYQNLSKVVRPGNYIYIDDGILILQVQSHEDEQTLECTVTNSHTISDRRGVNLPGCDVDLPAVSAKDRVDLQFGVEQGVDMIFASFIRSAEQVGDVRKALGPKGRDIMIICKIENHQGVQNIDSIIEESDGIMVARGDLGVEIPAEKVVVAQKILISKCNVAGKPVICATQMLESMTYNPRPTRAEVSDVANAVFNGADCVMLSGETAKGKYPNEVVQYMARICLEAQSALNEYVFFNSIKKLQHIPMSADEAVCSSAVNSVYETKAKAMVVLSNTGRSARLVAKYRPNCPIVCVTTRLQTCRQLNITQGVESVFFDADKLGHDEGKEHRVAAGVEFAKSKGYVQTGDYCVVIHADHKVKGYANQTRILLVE
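Pyruvate kinase activity monitored as ATP production (luciferase luminescence). Conditions: 0.1 nM enzyme, 0.5 mM PEP, 0.1 mM ADP, 1 h, RT; normalized against uninhibited and no-enzyme wells.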
Pf growth 96h: P. falciparum growth inhibition at 96 hour, primary screen for plastid delayed-death inhibitors; hit rate 6.9% among 320,000; AID 504834; Potency, µM (doses to about 28.7 µM), without a hit: at the top dose activity change, negative = inhibition, hits mostly inhibitors; P. falciparum luciferase reporter growth, 96 h; also: potency is read from the fitted curve at half-maximal effect; % is scaled to controls: 0 for no effect and ±100 for the full control effect
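Parasite growth measured via integrated firefly luciferase reporter in P. falciparum. Infected erythrocytes at 2% hematocrit, 0.05% parasitemia final were treated 96 hours at 37 C under 5% CO2, and luminescence was read.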
CHX counter: counter-screen for Shiga toxin inhibitors: cycloheximide protein synthesis inhibition; cell reporter, cycloheximide protein synthesis inhibition counterscreen; max response, %; hit rate 12% among 300,000; AID 2314; in the data active = max response mostly above about 13%, no sharp cut-off; inactive = mostly below about 14%; also: read at 38.3 µM for the half of the compounds with a filed dose; 0% is about no effect
Pf growth 48h: P. falciparum growth inhibition at 48 hours (one generation) | hit rate 5.9% among 310,000 | P. falciparum luciferase growth in erythrocytes, 48 h | Potency, µM (doses to about 28.7 µM), without a hit: top-dose activity change, negative = inhibition, most hits filed as inhibitors | AID 504832; also: potency is read from the fitted curve at half-maximal effect; % is scaled to controls: 0 for no effect and ±100 for the full control effect
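Parasite viability was followed by luminescence of a genomically integrated firefly luciferase. Cultures held 0.1% parasitemia at 2% hematocrit (final), incubated under 5% CO2 at 37 C.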
Active calls of the source: *; i = inactive; ? = inconclusive; . = no result shown; [ ] = another dose, or the depositor's remark. This is a sample that favours compounds with a hit; in the whole collection about 22% have one here. Unless noted, calls follow the shape of the dose curve; as a rule, active = well fitted inhibition curve with a large enough effect; inconclusive = small, poorly fitted or top-dose-only effect, or another doubt; inactive = no such curve, though single readings can be large or run the other way.

SMILES	Shiga inhibitor	LmPK inhibitor	Pf growth 96h	CHX counter	Pf growth 48h
COc1cc(C(=O)NNC(=S)NC(=O)c2ccccc2C)cc(OC)c1OC	2	-2%	-1%	-2	-4%
O=C(CNC(=O)c1cccs1)NCC(=O)OCC(=O)c1ccccc1	-18	8%	25%	-4	0%
CC(C)CN1C(=O)NC2(CCCc3ccccc32)C1=O (configuration not stated)	-13	-10%	?	-1	-9%
O=C(Nc1ccccc1OC(F)F)c1ccc(S(=O)(=O)N2CCOCC2)cc1	44	-5%	26%	-3	-2%
c1ccc2[nH]c(NN=C3CCCCCC3)nc2c1	110*	?	?	44*	?
C/C(Cn1nnc([N+](=O)[O-])n1)=N\NC(=O)c1ccccc1	54*	2%	15µM*	24*	?
COc1cccc(C(=O)Nc2cc(C(F)(F)F)ccc2Cl)c1	-6	3%	94%	-3	35%
COc1ccc(S(=O)(=O)N(C)CC(=O)N2CCN(c3ccc(F)cc3)CC2)cc1OC	-14	-7%	.	-3	-23%
Clc1cccc(-c2csc(Nc3cccnc3)n2)c1	3	1%	?	12	?
Cc1c(OCc2ccccc2)c(=O)ccn1Cc1ccccc1	32	-1%	?	11*	?
Cn1ccsc1=NC(=O)c1cc(S(=O)(=O)N2CCOCC2)ccc1F	.	.	-5%	.	?
COc1ccc2nc(C)cc(N3CCOCC3)c2c1	-11	5%	43%	0	7%
COc1ccc(C)cc1NS(=O)(=O)c1ccc2c(c1)CCN2C(C)=O	-7	2%	4%	4	-10%
CCCc1cc(=O)oc2cc(C)cc(OC(C)C(=O)NCC(O)c3ccccc3)c12 (configuration not stated)	-3	5%	?	1	0.47µM*
Cc1ccc(S(=O)(=O)N2CCN(C(=O)N3CCOCC3)C2C(C)C)cc1 (configuration not stated)	-14	1%	12µM*	-8	-18%
Cc1ccc2nc(-c3ccc(NC(=O)C(C)N4C(=O)c5ccccc5C4=O)cc3)sc2c1 (configuration not stated)	51*	-1%	3%	93*	180%
Cc1ccc(C(=O)Nc2ccc(S(=O)(=O)N3CCOCC3)cc2)cc1	-2	-1%	?	7	?
C/C=C1\COC(C(=O)NCCCN2CCCC2=O)(C(F)(F)F)C=C1C=C(C)C (configuration not stated)	18	.	.	1	.
Cc1ccc(-c2nc(NCc3ccco3)c3ccccc3n2)cc1	36*	2%	2%	69*	6%
COc1cccc(/C=N/NC(=O)NC2CCCCC2)c1O	52*	-2%	?	34*	?
CC(C)(C#N)NC(=O)C1CCCN1S(=O)(=O)c1ccc2ccccc2c1 (configuration not stated)	-6	-1%	41%	-3	-9%
Cc1ccccc1CC(=O)N1CCCC(CNC(=O)c2ccc(F)cc2)C1 (configuration not stated)	34	8%	?	16	-15%
CCOC(=O)Cc1csc(NC(=O)CCSc2ccccc2)n1	-11	1%	-15%	10	-18%
OCC1(Cc2ccc(Cl)cc2)CCN(CC2CC=CCC2)CC1 (configuration not stated)	-21	3%	49%	-2	6.6µM*
Cc1cccc(N=C2NC(=O)/C(=C/c3cccnc3)S2)c1	17	9%	?	1	?
SMILES	Shiga inhibitor	LmPK inhibitor	Pf growth 96h	CHX counter	Pf growth 48h
COc1ccc(S(=O)(=O)Nc2cccnc2)cc1	1	-3%	33%	6	?
Cc1ccc(-c2ccc([C@H]3[C@H]4C=CC[C@@H](C)[C@@H]4C(=O)N3Cc3ccccc3)c(F)c2)cc1	-6	0%	10µM*	-6	12µM*
Cc1cccc2c1N(CCCOc1ccc(C(C)(C)C)cc1)C(=O)C2=O	-31	13%	9.3µM*	-2	.
CCC(Sc1nncn1C)C(=O)Nc1nnc(-c2ccccc2Cl)s1 (configuration not stated)	27	2%	9%	17*	-3%
S=C(NCC1CCCO1)N1CCc2ccccc2C1 (configuration not stated)	20	-8%	39%	15	13%
CSc1ccc(/C=N/Nc2nc(C)cc(C)n2)cc1	33*	-7%	54%	42*	-1%
Cc1ccc(NC(=S)N(CCC(C)C)C(C)c2ccncc2)c(Cl)c1 (configuration not stated)	35	2%	?	23*	?
C/C(=N/NC(=O)c1ccc2c(c1)OCO2)c1cccc([N+](=O)[O-])c1	37*	-8%	?	31*	73%
CCOC(=O)c1csc(-c2ccc3c(c2)CCO3)n1	59*	-5%	112%	41*	274%
Cc1nnc(SCc2cccc([N+](=O)[O-])c2)s1	50	1%	?	18*	30%
Cc1cc(C(=O)N/N=C/c2ccc3c(c2)OCO3)c2ccccc2n1	-6	-1%	67%	-2	-12%
COc1cn(-c2ccccc2)nc1C(=O)Nc1ccc(C)cc1Cl	29	-3%	?	12	-27%
NS(=O)(=O)c1ccc(N/N=C/c2ccncc2)cc1	28	0%	?	7	6.6µM*
CCOc1ccc(OCC)c(NC(=O)CN(c2ccc(C)cc2)S(=O)(=O)c2c(C)noc2C)c1	12	-1%	34%	14	.
OC(COc1ccc(Cl)cc1)CSc1ccccn1 (configuration not stated)	21	-1%	?	27*	28%
CCOC(=O)/C(C#N)=C/c1cc(C)n(-c2ccc(C)cc2)c1C	31	5%	-9%	18*	.
NS(=O)(=O)c1ccc(CCNC(=O)c2ccco2)cc1	-5	-3%	6%	8	7%
O=C(c1oc2ccccc2c1CSCc1ccccc1)N1CCN(c2ncccn2)CC1	4	3%	17%	-2	?
O=C(CSC(=S)N1CCCCC1)c1ccccc1	35	?	109%	23*	174%
CCn1c(SCC(=O)N(C)c2ccccc2)nc2c([nH]c3ccccc32)c1=O	0	-4%	?	7	?
Cc1ccc(Cn2nnc3c(=O)[nH]c(C(=O)NCc4ccco4)nc32)cc1	111*	-1%	.	25*	13%
CCOC(=O)c1ccc(OCCOc2cccc(C)c2)cc1	-4	4%	?	-2	?
O=C(O)Cn1c(=O)c2c3c(sc2n(Cc2ccccc2)c1=O)CCCC3	-16	-1%	35%	-5	10%[0.00184 µM]
C[C@@H]1CC2OC(=O)[C@@]3(C)C(=O)CC[C@@](C)(C23)[C@@]1(O)CCc1ccoc1 (some centres not stated)	-4	5%	40%	26*	4%
COc1ccc(S(=O)(=O)N2CN(Cc3ccco3)c3nc4ccccc4nc32)cc1	35	0%	43%	13	12µM*
